The results in this text go back to PubChem BioAssay.

Unmarked numbers belong to inactive results. The list shows a part of the results. The source made the active and inactive calls.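 Rule for the calls, unless noted: active = membrane potential signal drops by more than 5 SD from the mean control signal, in both duplicate plates; inactive = the rest.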

The nature of experiment [1]: nonspecific voltage dye response without TRPC6 – cell-based, parental HEK293, counter-screen for TRPC6 modulator project, confirmation (AID 488924;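 active = membrane potential signal moves up or down beyond 5 SD from buffer-only wells, on both duplicate plates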). As to conditions: parental HEK293, membrane potential dye fluorescence; at 10 µM.
A short description of experiment [2]: membrane potential response modulators in host HEK293 cells – cell-based, second counter-screen, parental HEK293, membrane potential dye, counter-screen for TRPC6 modulator project, confirmation (AID 488926).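 For inhibition: plate controls were acetylcholine ECmax control wells for no effect and buffer only wells for full effect.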 As to conditions: parental HEK293, membrane potential dye fluorescence, at 10 µM, after compound, maximal acetylcholine stimulation; hits give high values.

For experiment [3], the system named is Transient receptor potential cation channel subfamily C member 4 (mouse). In words: off-target membrane potential effects via mouse TRPC4 – cell-based, HEK293 TRPC4/mu-opioid, membrane potential dye, selectivity assay for TRPC6 modulator project, confirmation (AID 488927;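 active = membrane potential signal moved up or down beyond 5 SD of buffer control wells, in both duplicate plates, actives on both sides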;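 for percent change from control (negative = decrease, positive = increase): plate controls were assay buffer wells for no effect and DAMGO maximal-effect wells for full effect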). The settings on record: membrane potential fluorescence, at 10 µM.
For experiment [4], the system named is TRPC4 (transient receptor potential cation channel C4), mouse. In words: DAMGO-evoked mouse TRPC4 response blockade – cell-based, second screen, HEK293 TRPC4/mu-opioid, membrane potential dye, selectivity assay for TRPC6 modulator project, confirmation (AID 488928;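 active = drop in membrane potential signal beyond 5 SD of the control wells in both duplicate plates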;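 note: TRPC4 counter screen for TRPC6 hits run under conditions tuned for TRPC6 not TRPC4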). The settings on record: membrane potential dye fluorescence, at 10 µM, stimulated with maximal-effect DAMGO; hits give high values.

Experiment [5] deals with Short transient receptor potential channel 6 (Mus musculus) (UniProt Q61143). In words: blockers of TRPC6 cation channel activity – HEK293 cells, membrane potential dye, duplicate, confirmation (AID 488960;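 active = fluorescence ratio falls more than 5 SD below the full-stimulation control mean, in both duplicate runs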;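 for inhibition: integrated fluorescence ratio of peak minus minimum over baseline after agonist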). As to conditions: ACh-evoked depolarization, at 10 µM; hits give high values.
Chain of Short transient receptor potential channel 6 (Mus musculus) (Q61143 whole entry, looked up): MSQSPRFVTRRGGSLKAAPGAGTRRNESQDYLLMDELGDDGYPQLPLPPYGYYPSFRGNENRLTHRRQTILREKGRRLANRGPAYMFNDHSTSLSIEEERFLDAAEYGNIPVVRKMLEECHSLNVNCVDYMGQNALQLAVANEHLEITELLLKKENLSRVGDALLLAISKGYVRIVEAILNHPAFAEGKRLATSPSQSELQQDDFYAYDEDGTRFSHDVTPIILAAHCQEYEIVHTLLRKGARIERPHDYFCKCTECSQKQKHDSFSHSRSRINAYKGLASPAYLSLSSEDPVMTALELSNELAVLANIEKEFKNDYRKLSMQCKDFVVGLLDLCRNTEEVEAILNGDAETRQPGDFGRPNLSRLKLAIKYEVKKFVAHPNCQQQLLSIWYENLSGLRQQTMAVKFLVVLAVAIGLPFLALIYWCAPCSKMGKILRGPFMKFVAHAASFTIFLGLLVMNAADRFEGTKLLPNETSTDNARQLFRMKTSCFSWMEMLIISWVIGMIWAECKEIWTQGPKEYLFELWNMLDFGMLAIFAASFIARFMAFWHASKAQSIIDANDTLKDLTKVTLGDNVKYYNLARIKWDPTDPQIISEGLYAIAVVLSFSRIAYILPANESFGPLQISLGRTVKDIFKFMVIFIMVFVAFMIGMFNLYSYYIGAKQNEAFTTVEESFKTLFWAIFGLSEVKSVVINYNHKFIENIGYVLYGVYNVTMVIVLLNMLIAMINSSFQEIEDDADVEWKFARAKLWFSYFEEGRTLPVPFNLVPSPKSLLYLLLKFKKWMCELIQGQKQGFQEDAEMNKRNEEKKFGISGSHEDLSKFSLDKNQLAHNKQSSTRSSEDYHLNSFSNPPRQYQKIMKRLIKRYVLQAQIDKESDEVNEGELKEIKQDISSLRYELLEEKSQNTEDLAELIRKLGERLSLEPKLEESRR
Experiment [6] has the same target. Kind of experiment: mouse TRPC6 channel activators, confirmation, HEK293 cells, membrane potential dye, duplicate (AID 488961;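 active = ratio signal rise beyond 5 SD above unstimulated control wells' mean, seen in both duplicate runs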;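 for activation: plate controls were buffer EC0 wells for no effect and acetylcholine ECmax response for full effect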). The settings on record: HEK293-TRPC6 membrane potential dye fluorescence, FDSS, at 10 µM; hits give high values.
A short description of experiment [7]: nonspecific flux increase, KCNQ1-free cells – parental CHO cells, counter-screen for KCNQ1 potentiator project (AID 493006;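 active = duplicate-averaged activation above buffer control mean plus 5 SD of those controls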;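 for activation: fluorescence ratio of max minus min over baseline after K+ and Tl+ depolarization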). As to conditions: parental CHO-K1 cells, FluxOR thallium flux, at 10 µM; hits give high values.
The target in experiment [8] is Potassium voltage-gated channel subfamily KQT member 1 (Homo sapiens) (UniProt P51787). In words: enhancement of KCNQ1 channel thallium flux – FluxOR thallium flux, CHO cells, duplicates, confirmation (AID 493007;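 active = potentiation averaged over duplicate wells exceeding buffer-only control mean by more than 3 SD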;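 for outcome: cells depolarized by a potassium plus thallium sulfate stimulus after compound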;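 for potentiation: 0% = buffer-only wells and 100% = R-L3 activator control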). As to conditions: KCNQ1 cell line, FluxOR thallium flux fluorescence, at 10 µM; hits give high values, % of reference activator effect, buffer zero.
Chain of Potassium voltage-gated channel subfamily KQT member 1 (Homo sapiens) (P51787 whole entry, looked up): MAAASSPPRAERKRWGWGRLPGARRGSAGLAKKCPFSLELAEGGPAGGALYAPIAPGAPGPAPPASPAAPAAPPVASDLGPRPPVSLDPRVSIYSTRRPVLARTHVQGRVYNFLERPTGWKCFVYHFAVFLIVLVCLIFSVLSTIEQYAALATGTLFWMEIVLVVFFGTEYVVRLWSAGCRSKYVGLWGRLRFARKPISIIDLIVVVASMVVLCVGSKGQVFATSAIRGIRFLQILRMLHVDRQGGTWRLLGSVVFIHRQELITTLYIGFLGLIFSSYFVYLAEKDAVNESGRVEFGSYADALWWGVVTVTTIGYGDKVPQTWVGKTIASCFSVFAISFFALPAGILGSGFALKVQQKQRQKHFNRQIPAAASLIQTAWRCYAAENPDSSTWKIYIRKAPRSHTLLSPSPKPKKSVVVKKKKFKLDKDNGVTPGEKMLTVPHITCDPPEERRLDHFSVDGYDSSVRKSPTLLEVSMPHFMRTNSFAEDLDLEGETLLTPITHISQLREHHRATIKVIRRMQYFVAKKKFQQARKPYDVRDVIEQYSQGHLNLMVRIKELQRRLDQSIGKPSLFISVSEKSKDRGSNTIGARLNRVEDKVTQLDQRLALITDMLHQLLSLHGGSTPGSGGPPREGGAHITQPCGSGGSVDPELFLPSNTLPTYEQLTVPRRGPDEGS
Experiment [9] addresses Potassium voltage-gated channel subfamily KQT member 2 (Rattus norvegicus) (UniProt O88943). In words: KCNQ2 thallium flux enhancement – KCNQ2-CHO-K1 cells, selectivity assay for KCNQ1 potentiator project (AID 493009;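 active = mean duplicate potentiation above the buffer control mean plus 5 SD of buffer wells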;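 note: assay conditions were tuned for KCNQ1 rather than KCNQ2 modulators; signal is max minus min fluorescence divided by baseline after thallium stimulus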). As to conditions: FluxOR thallium flux fluorescence, at 10 µM; hits give high values, scaled: buffer 0, activator control 100.
In experiment [10] the target is Potassium voltage-gated channel subfamily KQT member 1 (Homo sapiens) (UniProt P51787). Kind of experiment: KCNQ1 activators by electrophysiology – IonWorks patch clamp, KCNQ1-CHO cells, orthogonal assay for KCNQ1 potentiator project, confirmation (AID 493184;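 active = current rise at least 3 SD above the untreated control mean in each of two repeat wells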). As to conditions: automated patch clamp current, at 10 µM; hits give high values.

Chain of Potassium voltage-gated channel subfamily KQT member 2 (Rattus norvegicus) (O88943 whole entry, looked up): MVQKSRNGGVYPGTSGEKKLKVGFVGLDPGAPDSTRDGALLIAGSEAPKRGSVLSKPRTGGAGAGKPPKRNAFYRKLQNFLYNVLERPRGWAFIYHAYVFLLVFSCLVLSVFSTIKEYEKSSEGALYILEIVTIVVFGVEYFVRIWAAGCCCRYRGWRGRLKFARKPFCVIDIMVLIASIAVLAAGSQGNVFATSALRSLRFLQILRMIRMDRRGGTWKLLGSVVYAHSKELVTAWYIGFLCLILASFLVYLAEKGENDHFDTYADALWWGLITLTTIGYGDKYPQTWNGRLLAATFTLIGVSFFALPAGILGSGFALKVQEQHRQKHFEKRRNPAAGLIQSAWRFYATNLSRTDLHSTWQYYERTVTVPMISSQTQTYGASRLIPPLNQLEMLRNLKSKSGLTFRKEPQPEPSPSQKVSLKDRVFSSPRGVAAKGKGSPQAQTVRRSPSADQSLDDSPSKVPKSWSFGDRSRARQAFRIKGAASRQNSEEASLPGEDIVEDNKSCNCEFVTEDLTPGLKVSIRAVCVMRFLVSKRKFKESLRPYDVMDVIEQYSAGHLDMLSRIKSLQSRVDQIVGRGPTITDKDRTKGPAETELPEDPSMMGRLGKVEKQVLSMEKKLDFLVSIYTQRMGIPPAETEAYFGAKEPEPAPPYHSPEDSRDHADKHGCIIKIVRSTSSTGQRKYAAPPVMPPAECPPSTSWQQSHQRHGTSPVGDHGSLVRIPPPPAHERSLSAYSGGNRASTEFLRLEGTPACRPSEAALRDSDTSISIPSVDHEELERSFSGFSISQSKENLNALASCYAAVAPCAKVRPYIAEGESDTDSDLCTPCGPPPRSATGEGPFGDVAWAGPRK

Regarding `CN(CC(=O)Nc1ccccc1[N+](=O)[O-])Cc1ccc(Br)cc1`, the result in experiment [1], in [2], in [3], in experiment [5] and in experiment [6] was inactive. Also, in experiment [4], the inhibition is 29% (active).

Turning to `Cc1nn(Cc2ccc(C(=O)N3N=C(C(F)F)CC3(O)C(F)F)cc2)c(C)c1[N+](=O)[O-]` (stereo not given), the result in experiment [1], in experiment [2], in experiment [4], in experiment [5] and in experiment [6] was inactive. Further, the percent change from control (negative = decrease, positive = increase) in [3] is -17.5% (active).

Turning to `Cc1cc(C)c2nc3nc(C)cc(C)c3c(N)c2c1`, the result in experiment [1], in experiment [5] and in experiment [6] was inactive. The inhibition was 76.5% (active) in experiment [2] and 48% (active) in experiment [4]. In experiment [3], the percent change from control (negative = decrease, positive = increase) is -31% (active).

As to `CCOC(=O)C1=NN(C(=O)c2ccccc2)C(O)(c2ccc(C)cc2)C1` (stereo not given), the activation in [7] was 141% (active). Besides, the potentiation in experiment [8] was 49.5% (active); in experiment [9], 216% (active). For the same compound, in experiment [10], the outcome was inactive.

In the case of `CCc1ccc(-c2cc(C(=O)NN3CCN(C)CC3)c3ccccc3n2)cc1`, the result in [1], in [2], in experiment [3], in experiment [5] and in experiment [6] was inactive. In addition, the inhibition in [4] was 41% (active).

`O=C(NC1C2CC3CC(C2)CC1C3)c1ccc(N2CCNCC2)c([N+](=O)[O-])c1` (stereo not given): the membrane potential signal change in experiment [1] was -120% (active). For the same compound, the outcome in experiment [2] and in [6] was inactive. Besides, in experiment [3], the percent change from control (negative = decrease, positive = increase) was -22% (active). Moreover, the inhibition was 70.5% (active) in experiment [4] and 57.5% (active) in [5].

Turning to `O=S(=O)(c1cccc(Cn2nnc(-c3ccc(F)cc3)n2)c1)N1CCOCC1`, the outcome in experiment [1], in experiment [2], in experiment [3], in experiment [4], in [5] and in [6] was inactive.

In the case of `O=C(NCC1CCCO1)c1ccccc1OCc1ccc(F)cc1` (stereo not given), the outcome in experiment [7], in experiment [8], in experiment [9] and in experiment [10] was inactive.

With `CCCCN(C)CCCNC(=O)c1cc(-c2cccs2)nc2ccccc12`, the result in experiment [1], in experiment [2], in experiment [5] and in experiment [6] was inactive. For the same compound, in experiment [3], the percent change from control (negative = decrease, positive = increase) was -13% (active). In addition, the inhibition in [4] was 65.5% (active).

With `Cc1cc(N2CCN(S(=O)(=O)c3ccc(C)c(C)c3)CC2)c2ccccc2n1`, the outcome in experiment [1], in experiment [2], in experiment [5] and in experiment [6] was inactive. Also, in [3], the percent change from control (negative = decrease, positive = increase) is -10.5% (active). Further, in experiment [4], the inhibition was 65% (active).

`CN1CCN(/N=C/c2ccc(-c3ccc([N+](=O)[O-])cc3)o2)CC1`: the membrane potential signal change in experiment [1] was 407% (active). Also, in experiment [2], the result was inactive. Further, the percent change from control (negative = decrease, positive = increase) in [3] is 65.5% (active). In addition, the inhibition in experiment [4] was 43.5% (active). For the same compound, in experiment [6], the activation is 158% (active).

Regarding `COc1ccc(Cn2c(-c3ccc(Cl)cc3)c[n+]3ccccc23)cc1`, in [1], the membrane potential signal change was -296% (active). Besides, the outcome in experiment [2] and in experiment [6] was inactive. Also, the percent change from control (negative = decrease, positive = increase) in experiment [3] is -51.5% (active). In addition, the inhibition in experiment [4] is 48% (active); in experiment [5], 50.5% (active).

Consider `O=C1CN(C(=O)c2ccccc2F)C(c2ccc(F)cc2)c2cc(F)ccc2N1` (stereo not given), for which the membrane potential signal change in experiment [1] is 106% (active). For the same compound, the outcome in experiment [2], in experiment [4], in experiment [5] and in experiment [6] was inactive. For the same compound, in experiment [3], the percent change from control (negative = decrease, positive = increase) is 26.5% (active).

Turning to `CCN1CCN(c2ccc([N+](=O)[O-])cc2C(=O)c2ccc(Cl)cc2)CC1`, in experiment [1], the membrane potential signal change was 150% (active). The result in [2], in [5] and in experiment [6] was inactive. Besides, the percent change from control (negative = decrease, positive = increase) in [3] is 20.5% (active). Moreover, in [4], the inhibition is 63.5% (active).

As for `COc1ccccc1C(CNC(=O)c1cccc(NS(=O)(=O)c2ccc(Br)cc2)c1)N(C)C` (stereo not given), the outcome in [1], in experiment [2], in [3] and in [6] was inactive. Besides, the results for the inhibition in experiment [4] and in [5] were 32.5% (active) and 44% (active), respectively.
